# Measurements taken from PubChem BioAssay (NCATS).
# Inconclusive results are not listed. Where a call stands in place of a potency, no number is given. Active and inactive are the calls of the source. The call rests on the fitted dose curve; in most records, active means well fitted cell-killing curve with a large enough effect; inconclusive means small, poorly fitted or top-dose-only effect, or effect the other way; inactive means no such curve, though single readings can be large or run the other way.
# Test: Quantitative High-Throughput drug screen in 47 multiple myeloma cell lines against the NCATS MIPE library collection: ARD_JJKsccE7 cell viability assay (AID 1918929)
# Details: ARD myeloma cell line viability, CellTiter-Glo, 48 h; series mostly up to 45.8 µM
# Text: PI: Beverly A. Mock Ph.D.
# Laboratory of Cancer Biology and Genetics,
# Center for Cancer Research, National Cancer Institute,
# National Institute of Health, Bethesda, Maryland
# Drug resistance and disease progression are common in multiple myeloma (MM) patients, underscoring the need for new therapeutic combinations. […] We hypothesized that effective combinations would reduce MYC expression and enhance p16 activity. […] These preclinical data identify potentially useful drug combinations for evaluation in drug-resistant MM and reveal potential mechanisms of combined drug sensitivity.
# Described herein is the primary MIPE qHTS used to cherrypick compounds. Validated compounds were then further tested for potential synergistic activiy.
# [1] Peat TJ, Gaikwad SM, Dubois W, Gyabaah-Kessie N, Zhang S, Gorjifard S, Phyo Z, Andres M, Hughitt VK, Simpson RM, Miller MA, Girvin AT, Taylor A, Williams D, D'Antonio N, Zhang Y, Rajagopalan A, Flietner E, Wilson K, Zhang X, Shinn P, Klumpp-Thomas C, McKnight C, Itkin Z, Chen L, Kazandijian D, Zhang J, Michalowski AM, Simmons JK, Keats J, Thomas CJ, Mock BA. Drug combinations identified by high-throughput screening promote cell cycle transition and upregulate Smad pathways in myeloma. Cancer Lett. 2023 Aug 1;568:216284. doi: 10.1016/j.canlet.2023.216284. Epub 2023 Jun 24. PMID: 37356470; PMCID: PMC10408729.
# SEQUENCE No. (e.g., 1, 2, 3, etc.); […] (e.g., Cells, Incubation, Reagent, etc.); VALUE and DESCRIPTION.
# 1; Cells; 5 uL; white, solid bottom 1536-well Greiner assay plate.
# 2; Compounds; 23 nL; Kalypsis pin tool (Wako USA) equipped with a 1536-well pin head to transfer to the assay plates.
# 3; Incubation; 48 hours; 37C incubation.
# 4; Reagent;5uL; CellTiter Glo (Promega).
# 5; Detector; 425V; Luminescence; Viewlux PerkinElmer.
# NOTES (numbers refer to Sequence numbers above)
# 1. The cell-based screening methods employed in this study were like those previously published. Briefly, the corresponding myeloma cell lines were screened in 1,536-well plates with 500 cells, 5-uL per well for inhibition of cell viability (assessed by measuring ATP levels with CellTiterGlo).
# 2. NCATS MIPE 4.0 library of approved and investigational drugs were added using the Kalypsis pin tool. Wells treated with DMSO only for 100% viability and media only wells for 0% viability were used as controls.
# 3. The assay plates were covered and incubated for 48 hours in a 37C, 5% CO2 incubator with controlled humidity.
# 4. After 48 hours, CellTilter-GloTM luminescent substrate mix (Promega) reagent was added to the assay plate and plates we incubated for 5 min at room temperature.
# 5. Signal was measured as median relative luminescence units on a ViewLux (PerkinElmer) multiplate reader.
# [1] Heske CM, Davis MI, Baumgart JT, Wilson K, Gormally MV, Chen L, Zhang X, Ceribelli M, Duveau DY, Guha R, Ferrer M, Arnaldez FI, Ji J, Tran HL, Zhang Y, Mendoza A, Helman LJ, Thomas CJ. Matrix Screen Identifies Synergistic Combination of PARP Inhibitors and Nicotinamide Phosphoribosyltransferase (NAMPT) Inhibitors in Ewing Sarcoma. Clin Cancer Res. 2017 Dec 1;23(23):7301-7311. doi: 10.1158/1078-0432.CCR-17-1121. Epub 2017 Sep 12. PMID: 28899971; PMCID: PMC6636827.
# Potency means the concentration at half of the fitted maximal effect.
row,SMILES,Potency
1,NNCCc1ccccc1,inactive
2,CCCC(CCC)C(=O)O,inactive
3,CC(C=CC1=C(C)CCCC1(C)C)=CC=CC(C)=CC(=O)O,23.5 µM (active)
4,NC[C@H](O)c1ccc(O)c(O)c1,inactive
5,CC(C)(Sc1ccc(CCN(CCCCC2CCCCC2)C(=O)NC2CCCCC2)cc1)C(=O)O,inactive
6,COc1ccc(-c2ccc3c(N4CCOCC4)nc(N4C[C@@H](C)O[C@@H](C)C4)nc3n2)cc1CO,1.32 µM (active)
7,COc1ccc(CCN2CCN(CCCc3ccccc3)CC2)cc1OC,13.2 µM (active)
8,Cc1ccccc1C(OCCN(C)C)c1ccccc1 (stereo not given),inactive
9,Nc1nccc(-c2ccc3noc(-c4ccc(Cl)cc4)c3c2)n1,inactive
10,O=C(Nc1cccnc1)N1CCC(Cc2cccc(Oc3ccc(C(F)(F)F)cn3)c2)CC1,11.8 µM (active)
11,COc1ccc(C2=N[C@H](c3ccc(Cl)cc3)[C@H](c3ccc(Cl)cc3)N2C(=O)N2CCNC(=O)C2)c(OC(C)C)c1,inactive
12,Cc1ccnc(NS(=O)(=O)c2ccc(NC(=O)Nc3ccc(S(=O)(=O)Nc4nccc(C)n4)cc3)cc2)n1,23.5 µM (active)
13,COc1nc(-c2ccc3c(c2)OCO3)n(-c2ccc(NC(=O)CSc3ccccc3)cc2)n1,inactive
14,OC(CN1CCC(Cc2ccc(F)cc2)CC1)c1ccc(Cl)cc1 (stereo not given),inactive
15,C[C@]1(c2nc3c(C(N)=O)cccc3[nH]2)CCCN1,inactive
16,COCC(=O)NCC=Cc1ccc2ncnc(Nc3ccc(Oc4ccc(C)nc4)c(C)c3)c2c1,11.8 µM (active)
17,Cn1cnc2c(F)c(Nc3ccc(Br)cc3Cl)c(C(=O)NOCCO)cc21,0.743 µM (active)
18,CC(C)C[C@H](NC(=O)[C@@H](O)[C@H](N)Cc1ccccc1)C(=O)O,inactive
19,C[C@@H]1CN(Cc2ccc(F)cc2)[C@@H](C)CN1C(=O)c1cc2c(C(=O)C(=O)N(C)C)cn(C)c2cc1Cl,9.35 µM (active)
20,C#Cc1cccc(Nc2ncnc3cc(OCCOC)c(OCCOC)cc23)c1,5.9 µM (active)

row,SMILES,Potency
1,Cc1cc(SCc2sc(-c3ccc(C(F)(F)F)cc3)nc2C)ccc1OCC(=O)O,inactive
2,Nc1cccc(S(=O)(=O)N2CCCN(S(=O)(=O)c3ccc4c(c3)OCCO4)CC2)c1,inactive
3,CC1(C)SCCN(S(=O)(=O)c2ccc(OCC#CCO)cc2)[C@@H]1C(=O)NO,inactive
4,OCCC#Cc1nc(-c2ccc(F)cc2)c(-c2ccncc2)n1CCCc1ccccc1,16.6 µM (active)
5,O=C1CCC(N2C(=O)c3ccccc3C2=O)C(=O)N1 (stereo not given),inactive
6,Cn1cnc([N+](=O)[O-])c1Sc1ncnc2nc[nH]c12,1.18 µM (active)
7,CNCc1ccc(-c2[nH]c3cc(F)cc4c3c2CCNC4=O)cc1,5.9 µM (active)
8,CC(C)(C)NCC(O)c1ccc(O)c(CO)c1 (stereo not given),0.0526 µM (active)
9,CC(C)OC(=O)C1=CN(C(=O)c2ccc(F)c(F)c2)CC(C)(C)c2c1[nH]c1ccccc21,inactive
10,CS(=O)(=O)Oc1ccc2c(NC(N)=O)c(C(=O)c3ccc(Cl)cc3Cl)oc2c1,8.33 µM (active)
11,Nc1ccc(S(=O)(=O)Nc2ccnn2-c2ccccc2)cc1,inactive
12,c1ccc([C@H]2CN3CCSC3=N2)cc1,inactive
13,CCCS(=O)(=O)Nc1ccc(F)c(C(=O)c2c[nH]c3ncc(Cl)cc23)c1F,18.7 µM (active)
14,N=c1nc(N2CCCCC2)cc(N)n1O,inactive
15,CCOc1ccn(-c2ccc(F)cc2)c(=O)c1C(=O)Nc1ccc(Oc2ccnc(N)c2Cl)c(F)c1,18.7 µM (active)
16,CCOC(=O)N1CCC(=C2c3ccc(Cl)cc3CCc3cccnc32)CC1,0.0017 µM (active)
17,O=C(Nc1ccc(F)c(C(F)(F)F)c1)Nc1nnc(-c2ccncc2)s1,inactive
18,Fc1ccc(Cl)cc1-c1nc(Nc2ccncc2)c2nccnc2n1,inactive
19,CCc1cc(Nc2nccc(-c3c(-c4ccc(OC)c(C(=O)Nc5c(F)cccc5F)c4)nc4ccccn34)n2)c(OC)cc1N1CCC(N2CCN(S(C)(=O)=O)CC2)CC1,4.69 µM (active)
20,CN(C)c1ccc(C2Nc3ccc4ccccc4c3C3=C2C(=O)CC(C)(C)C3)cc1Br (stereo not given),inactive
